# Test results reported in the supplement of paper PMC8975748.
# Counter-ions that a name gives are not always drawn. ± gives the standard deviation of the averaged measurements.
# Columns and labels:
# [1] = system: Saccharomyces cerevisiae BY4741 SeMeCo community; assay: mean cell size (pixel area) (pixels); higher = larger cells; details: 10 µM; 24 h; SM minimal medium
# In short: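 A four-plasmid fluorescent Saccharomyces cerevisiae BY4741 community was tested; each plasmid complements one auxotrophy and carries a fluorescent marker. An overnight preculture at OD600 = 1.0 was diluted to OD600 = 0.3, and 70 µl was added to 384-well plates acoustically predosed with drug (final 10 µM) in SM medium for 24 h. Cells were fixed with paraformaldehyde and imaged by automated confocal microscopy, with analysis in Harmony. Mean cell pixel area per well is averaged over 3 replicates. Same SeMeCo high-content imaging drug screen: Selleck FDA-approved drugs at 10 µM, 24 h in SM medium, 384-well plates, 3 replicates.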
# [2] = system: Saccharomyces cerevisiae BY4741 SeMeCo community; assay: z-score of prototroph abundance vs DMSO median; higher = larger share of this subpopulation than in DMSO controls; details: 10 µM; 24 h; SM minimal medium; subpopulation (auxotrophy): Prototroph
# In short: (§1)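 Four plasmids, each restoring a single auxotrophy and encoding a distinct fluorescent protein, were carried by a Saccharomyces cerevisiae BY4741 community. After overnight growth to OD600 1.0 and dilution to 0.3, 70 µl per well was grown for 24 h in minimal SM medium on 384-well plates acoustically predosed with library drugs at 10 µM final. Following paraformaldehyde fixation, automated confocal microscopy was used, with single-auxotroph fluorescent strains defining thresholds and autofluorescence correction. Subpopulation abundance was then scored as a z-score against the vehicle-well median.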
# [3] = system: Saccharomyces cerevisiae BY4741 SeMeCo community; assay: z-score of subpopulation abundance vs DMSO median, subpopulation auxotrophic for M; higher = larger share of this subpopulation than in DMSO controls; details: 10 µM; 24 h; SM minimal medium; subpopulation (auxotrophy): M
# In short: as §1
# [4] = system: Saccharomyces cerevisiae BY4741 SeMeCo community; assay: z-score of subpopulation abundance vs DMSO median, subpopulation auxotrophic for L; higher = larger share of this subpopulation than in DMSO controls; details: 10 µM; 24 h; SM minimal medium; subpopulation (auxotrophy): L
# In short: as §1
# [5] = system: Saccharomyces cerevisiae BY4741 SeMeCo community; assay: z-score of subpopulation abundance vs DMSO median, subpopulation auxotrophic for U; higher = larger share of this subpopulation than in DMSO controls; details: 10 µM; 24 h; SM minimal medium; subpopulation (auxotrophy): U
# In short: as §1
# [6] = system: Saccharomyces cerevisiae BY4741 SeMeCo community; assay: z-score of subpopulation abundance vs DMSO median, subpopulation auxotrophic for H; higher = larger share of this subpopulation than in DMSO controls; details: 10 µM; 24 h; SM minimal medium; subpopulation (auxotrophy): H
# In short: as §1
# [7] = system: Saccharomyces cerevisiae BY4741 SeMeCo community; assay: z-score of subpopulation abundance vs DMSO median, subpopulation auxotrophic for LM; higher = larger share of this subpopulation than in DMSO controls; details: 10 µM; 24 h; SM minimal medium; subpopulation (auxotrophy): LM
# In short: as §1
# [8] = system: Saccharomyces cerevisiae BY4741 SeMeCo community; assay: z-score of subpopulation abundance vs DMSO median, subpopulation auxotrophic for HU; higher = larger share of this subpopulation than in DMSO controls; details: 10 µM; 24 h; SM minimal medium; subpopulation (auxotrophy): HU
# In short: as §1
# [9] = system: Saccharomyces cerevisiae BY4741 SeMeCo community; assay: z-score of subpopulation abundance vs DMSO median, subpopulation auxotrophic for UM; higher = larger share of this subpopulation than in DMSO controls; details: 10 µM; 24 h; SM minimal medium; subpopulation (auxotrophy): UM
# In short: as §1
# [10] = system: Saccharomyces cerevisiae BY4741 SeMeCo community; assay: z-score of subpopulation abundance vs DMSO median, subpopulation auxotrophic for HLU; higher = larger share of this subpopulation than in DMSO controls; details: 10 µM; 24 h; SM minimal medium; subpopulation (auxotrophy): HLU
# In short: as §1
# [11] = system: Saccharomyces cerevisiae BY4741 SeMeCo community; assay: z-score of subpopulation abundance vs DMSO median, subpopulation auxotrophic for HLM; higher = larger share of this subpopulation than in DMSO controls; details: 10 µM; 24 h; SM minimal medium; subpopulation (auxotrophy): HLM
# In short: as §1
# [12] = system: Saccharomyces cerevisiae BY4741 SeMeCo community; assay: z-score of subpopulation abundance vs DMSO median, subpopulation auxotrophic for HUM; higher = larger share of this subpopulation than in DMSO controls; details: 10 µM; 24 h; SM minimal medium; subpopulation (auxotrophy): HUM
# In short: as §1
# [13] = system: Saccharomyces cerevisiae BY4741 SeMeCo community; assay: z-score of subpopulation abundance vs DMSO median, subpopulation auxotrophic for LUM; higher = larger share of this subpopulation than in DMSO controls; details: 10 µM; 24 h; SM minimal medium; subpopulation (auxotrophy): LUM
# In short: as §1
# [14] = system: Saccharomyces cerevisiae BY4741 SeMeCo community; assay: z-score of subpopulation abundance vs DMSO median, subpopulation auxotrophic for HM; higher = larger share of this subpopulation than in DMSO controls; details: 10 µM; 24 h; SM minimal medium; subpopulation (auxotrophy): HM
# In short: as §1
# [15] = system: Saccharomyces cerevisiae BY4741 SeMeCo community; assay: z-score of subpopulation abundance vs DMSO median, subpopulation auxotrophic for HL; higher = larger share of this subpopulation than in DMSO controls; details: 10 µM; 24 h; SM minimal medium; subpopulation (auxotrophy): HL
# In short: as §1
# [16] = system: Saccharomyces cerevisiae BY4741 SeMeCo community; assay: z-score of subpopulation abundance vs DMSO median, subpopulation auxotrophic for HLUM; higher = larger share of this subpopulation than in DMSO controls; details: 10 µM; 24 h; SM minimal medium; subpopulation (auxotrophy): HLUM
# In short: as §1
# [17] = system: Saccharomyces cerevisiae BY4741 SeMeCo community; assay: z-score of subpopulation abundance vs DMSO median, subpopulation auxotrophic for LU; higher = larger share of this subpopulation than in DMSO controls; details: 10 µM; 24 h; SM minimal medium; subpopulation (auxotrophy): LU
# In short: as §1
Compound,mean cell size [1],z-score of prototroph abundance [2],z-score of subpopulation abundance [3],z-score of subpopulation abundance [4],z-score of subpopulation abundance [5],z-score of subpopulation abundance [6],z-score of subpopulation abundance [7],z-score of subpopulation abundance [8],z-score of subpopulation abundance [9],z-score of subpopulation abundance [10],z-score of subpopulation abundance [11],z-score of subpopulation abundance [12],z-score of subpopulation abundance [13],z-score of subpopulation abundance [14],z-score of subpopulation abundance [15],z-score of subpopulation abundance [16],z-score of subpopulation abundance [17]
NC[C@H]1O[C@H](O[C@H]2[C@H](O)[C@@H](O[C@H]3O[C@H](CO)[C@@H](O)[C@H](N)[C@H]3O)[C@H](N)C[C@@H]2N)[C@H](O)[C@@H](O)[C@@H]1O [Kanamycin sulfate],11.9 ± 0.26,-0.43,0.84,1.91,-0.55,1.26,1.55,-0.5,-0.15,0.63,-0.02,0.21,0.52,,,,
Nc1nc2[nH]cc(CCc3ccc(C(=O)N[C@@H](CCC(=O)O)C(=O)O)cc3)c2c(=O)[nH]1 [Pemetrexed],14.85 ± 0.13,3.89,-9.06,1.61,-1.55,5.02,,2.15,-7.46,4.74,0.42,-4.52,-3.17,-4.62,2.81,,
Cc1cc(NS(=O)(=O)c2ccc(N)cc2)no1 [Sulfamethoxazole],12.4 ± 0.24,-0.28,0.51,0.5,-0.2,-0.46,0.08,-0.16,0.65,1.04,-0.58,-0.13,-0.02,,0.5,-0.41,
NCCc1ccc(O)c(O)c1 [Dopamine HCl],,1.09,-0.7,-1.11,-0.48,-0.34,-0.73,-0.79,-0.71,-0.89,-0.89,-0.77,,,-1.06,-0.04,
NC[C@H]1O[C@H](O[C@H]2[C@H](O[C@@H]3O[C@H](CO)[C@@H](O)[C@H]3O)[C@@H](O)[C@H](N)C[C@@H]2N)[C@H](N)[C@@H](O)[C@@H]1O [Ribostamycin Sulfate],12.13 ± 0.035,0.31,,-0.39,0.39,-0.21,-0.67,-0.5,0.36,-0.07,-0.38,0.24,-0.84,0.04,-0.49,0.36,0.09
CC1(C)S[C@@H]2[C@H](NC(=O)[C@H](N)c3ccc(O)cc3)C(=O)N2[C@H]1C(=O)O [Amoxicillin],12.6 ± 0.28,-0.05,0.35,-0.63,,,,0.65,0.46,0.39,,0.4,0.09,0.32,-0.54,0.49,
CN1[C@@H]2CC[C@H]1C[C@@H](OC(=O)c1c[nH]c3ccccc13)C2 [Tropisetron HCl],12.57 ± 0.083,-1,,0.79,-0.06,-0.68,1.09,-0.68,0.28,0.2,-0.38,0.19,0.15,0.26,-0.91,1.3,1
C[N+]1(C)[C@@H]2C[C@@H](OC(=O)C(O)(c3cccs3)c3cccs3)C[C@H]1[C@@H]1O[C@@H]12 [Tiotropium Bromide hydrate],,0.56,0.04,-0.76,,,-0.42,-0.66,0.07,-0.81,,-0.43,-0.67,,-0.52,-0.81,
COC(=O)C1=C(C)NC(C)=C(C(=O)OC(C)C)C1c1cccc2nonc12 (configuration not stated) [Isradipine],,-0.42,-0.1,,0.74,-0.09,-1.09,0.75,1.06,0.04,-0.7,0.44,-0.39,-0.24,-0.52,0.04,
CC[N+](C)(C)c1cccc(O)c1 [Edrophonium chloride],12.28 ± 0.12,-0.67,0.34,-0.53,1.2,-1.41,-0.05,-0.07,0.7,-0.56,,,0.48,-0.15,-0.46,0.62,
CN[C@H]1CC[C@@H](c2ccc(Cl)c(Cl)c2)c2ccccc21 [Sertraline HCl],12.4 ± 0.056,1.15,0.18,-0.29,,-1.14,,-1.26,-0.56,-0.32,-0.66,,,,-0.5,-0.97,
CC(=O)OC(C)C[N+](C)(C)C (configuration not stated) [Methacholine chloride],,-0.97,0,,,0.16,0.88,0.67,0.68,0.55,0.76,,,0.64,0.45,,
COCCCC/C(=N\OCCN)c1ccc(C(F)(F)F)cc1 [Fluvoxamine maleate],12.3 ± 0.13,0.26,0.23,0.54,-0.51,-0.64,0.51,-0.5,-0.21,-0.3,-0.76,,0.15,,-0.26,-0.43,
NC(CO)(CO)CO [Trometamol],12.2 ± 0.18,-0.35,0.08,,0.6,,-0.62,,0.88,-0.13,-0.69,-0.08,0.42,-0.48,0,-0.35,
C#C[C@]1(O)CC[C@H]2[C@@H]3CCC4=CCCC[C@@H]4[C@H]3C(=C)C[C@@]21CC [Desogestrel],12.3 ± 0.29,0.47,-0.11,-0.12,-0.38,,-0.94,,-1.41,0.73,,,-0.72,-0.05,0.58,,
